According to PubChem BioAssay AID686978 (National Center for Advancing Translational Sciences (NCATS), 2013):
In all, about 420,000 compounds went through this assay and about 64,000 (15%) were called active. Not shown: some 27% with an inconclusive outcome. The call rests on the fitted dose curve; in most records, active means well fitted inhibition curve with a large enough effect; inconclusive means small, poorly fitted or top-dose-only effect; inactive means flat fitted curve, though single readings scatter. These entries were drawn from the full list.

assay: qHTS for Inhibitors of human tyrosyl-DNA phosphodiesterase 1 (TDP1): qHTS in cells in absence of CPT; settings: DT40 Tdp1-/- hTDP1 cells, no CPT, ATP luminescence, 48 h; activity change, negative = growth inhibition: at 46.2 µM (top of the series); further: nearly all actives have a fitted effect of over 55% in size
Description: Human tyrosyl-DNA phosphodiesterase 1 (TDP1) is a novel repair gene, and we propose to use it as a new target for anticancer drug development. TDP1 is not an essential protein, but under treatment with topoisomerase I poison (camptothecin: CPT), TDP1 works as a critical factor for cell survival. To directly identify novel TDP1 inhibitors active in a cellular environment, we have knocked-out the Tdp1 gene in chicken DT40 cells (Tdp1-/-) and generated a complemented counterpart cells that contains a stable transfection of the human TDP1 gene (Tdp1-/-;hTDP1 cells). For the primary screen, Tdp1-/-;hTDP1 cells will be exposed to small molecules in the presence or absence of CPT, and their growth kinetics will be evaluated after 48 hours by measuring ATP activity. […] The hit compounds will then be evaluated in the presence or absence of CPT using Tdp1-/- cells. […] In tertiary assays, biochemical gel-based assays will be used to assess whether the hit compounds specifically target TDP1.
To this end, we have screened this cell line against the MLSMR in two primary screens. In one screen we add CPT and in the other we screen in the absence of CPT; this AID represents the screen where CPT was absent.
NIH Chemical Genomics Center [NCGC]
NIH Molecular Libraries Probe Centers Network [MLPCN]
Assay Submitter (PI): Yves Pommier, NCI
DT40-hTDP1 cells without 20 nM Camptothecin (add 20 microL of DMSO in 1 L of cell culture medium) were dispensed at 400 cells/5microL/well in tissue culture treated 1536-well white wall/solid bottom assay plates (Greiner Bio-One North America, NC, U.S.A.) using a Multidrop Combi 8 channel dispenser (Thermo Fisher, Waltham, MA, USA). 23 nL compounds and controls were transferred using the pin tool (Kalypsys, San Diego, CA, USA) to the assay plates. The assay plates were then incubated at 37 masculineC for a minimum 48 hr. Three microL of Cell Titer Glo solution was added to the plates and incubated at RT in dark for 30 min. Luminescence was read using ViewLux (Perkin Elmer) with 1 sec exposure slow speed, high gain and 2x binning.
On the % scale 0 is the no-effect control and ±100 the full control effect; potency means the concentration at half of the fitted maximal effect.

Structure (SMILES)	activity change, negative = growth inhibition	Potency
COc1ccc(N2CCN(Cc3nnc(-c4ccccc4)o3)CC2)cc1	3.5% (inactive)	–
CCCn1nc(C(=O)OCc2nc(N)nc(Nc3ccccc3C)n2)c2ccccc2c1=O	-16% (inactive)	–
O=C(COc1ccc([N+](=O)[O-])cc1)Nc1cccc(C(=O)Nc2ccccc2C(=O)O)c1	10.7% (inactive)	–
O=C(CN1C(=O)NC2(CCCCCC2)C1=O)NCc1cccs1	0.121% (inactive)	–
CCOC(=O)c1cc(C(C)C)sc1NC(=O)COC(=O)c1nccnc1N	-25.3% (inactive)	–
COc1ccccc1CNC(=O)c1ccc(-n2c(C)cc3c2CCCC3)cc1	–	14.6 µM (active)
O=C(CNc1ccc(F)cc1F)NC(=O)NCc1ccco1	-27.8% (inactive)	–
CC(=O)N[C@@H](C)C(=O)N1CCC(n2nccc2NC(=O)CCCc2ccccc2)CC1	26.3% (inactive)	–
COc1ccccc1CNC(=O)[C@@H]1CCCN1C(=O)[C@@H]1Cc2ccccc2CN1C(=O)OC(C)(C)C	–	16.4 µM (active)
COC(=O)N1CCC2(CCCN(c3ccncc3)C2)CC1	-23.2% (inactive)	–
O=C(Cn1cnc2c(oc3ccccc32)c1=O)Nc1ccc(OC(F)(F)F)cc1	-3.72% (inactive)	–
O=C(CSc1nc2[nH]ncc2c(=O)n1-c1ccccc1)N1CCCc2ccccc21	-26.4% (inactive)	–
CNC(=O)C1CC(=O)N(c2ccc(OCC(=O)Nc3ccccc3C)cc2)C1 (stereo not given)	13.1% (inactive)	–
COc1ccc(S(=O)(=O)N2CCCCC2)cc1Br	-14.8% (inactive)	–
Cn1c(=O)[nH]c2c(c(C(=O)O)nn2C)c1=O	8.92% (inactive)	–
O=[N+]([O-])c1ccc(N(CCO)Cc2ccccc2)c([N+](=O)[O-])c1	-59% (inactive)	–
O=C(CN1C(=O)NC2(CCCC2)C1=O)NCC1CCCO1 (stereo not given)	5.83% (inactive)	–
NC1=NC(c2cc(F)cc(F)c2)n2c(nc3ccccc32)N1 (stereo not given)	-4.29% (inactive)	–
CCCN(CCC)C(=S)Nc1cc(C(=O)OC)ccc1C(=O)OC	–	18.4 µM (active)
O=C(CSc1ccc(/C=N/NC(=O)c2cccc(F)c2)o1)Nc1ccccc1	-7.37% (inactive)	–
CCCn1c(N)c(C(=O)CSc2nnc3n2CCCCC3)c(=O)[nH]c1=O	6.82% (inactive)	–
Cc1[nH]c2ccc(S(N)(=O)=O)cc2c1C	1.87% (inactive)	–
Cc1cccc(NC(=O)C2CCCN(C(=O)Nc3ccc(F)cc3)C2)c1C (stereo not given)	-19% (inactive)	–
Cc1nnc(N/N=C/C2CC=CCC2)[nH]c1=O (stereo not given)	-9.68% (inactive)	–
O=C(NCC1CCN(Cc2ccccc2Cl)CC1)Nc1cccc(Cl)c1	–	18.4 µM (active)
CCN(CC)N=Nc1cccc(NC(C)=O)c1	–	3.26 µM (active)
O=C(NC(=O)N1CCOCC1)c1ccccc1	0.215% (inactive)	–

Structure (SMILES)	activity change, negative = growth inhibition	Potency
CN(CCc1cn[nH]c1)C(=O)CC1C(=O)NCCN1Cc1cccc(Oc2ccccc2)c1 (stereo not given)	-12.5% (inactive)	–
O=C(CCNC(=O)c1ccccc1Cl)NN=Cc1ccco1	-0.295% (inactive)	–
O=C(Nc1ccccc1)c1ccc2nsnc2c1	-22.4% (inactive)	–
Cn1c(=O)sc2cc(NS(=O)(=O)c3ccc(C(C)(C)C)cc3)ccc21	-11.5% (inactive)	–
OCC[C@H]1C[C@H](O)[C@@H](O)[C@]2(Cc3ccccc3CO2)O1	-6.77% (inactive)	–
CCCCC(=O)N1CC2(C)CN(C(=O)CCCC)CC(C)(C1)C2=O	-2.18% (inactive)	–
Cc1nonc1C(=O)N/N=C/c1ccc(O)cc1	-7.64% (inactive)	–
O=c1c2cc([N+](=O)[O-])ccc2nc2n1CCC2	-13.8% (inactive)	–
CCCC1OC23CCCCC2C(C#N)(C#N)C1(C#N)C(=N)O3 (stereo not given)	–	5.8 µM (active)
O=S(=O)(NCCc1ccc(Cl)cc1)c1cccs1	-21.2% (inactive)	–
CS(=O)(=O)N(C(=O)NC(=O)NC1CCS(=O)(=O)C1)C1CCCCC1 (stereo not given)	-1.68% (inactive)	–
CC(=O)N1CCc2c(sc(NC(=O)CCS(=O)(=O)c3ccc(C)cc3)c2C(N)=O)C1	-30.7% (inactive)	–
CCOC(=O)C1CCCN(C(=O)c2ccc(N(C)C)cc2)CC1 (stereo not given)	-22.5% (inactive)	–
COc1ccc(-n2nnnc2SCC(=O)Nc2ccccc2)cc1	-28.3% (inactive)	–
CCCCCCNC(=O)CSc1nccn1Cc1ccccc1	-20.3% (inactive)	–
O=C1OCCOC2CCCc3oc(-c4ccccc4)c1c32 (stereo not given)	-25% (inactive)	–
COCC1CCN(C(=O)C2CCC(=O)N(Cc3cccc(C(F)(F)F)c3)C2)CC1 (stereo not given)	-1.97% (inactive)	–
CC(=O)OC(C(=O)NC1CCCCC1)c1ccccc1 (stereo not given)	-1.29% (inactive)	–
CCc1ccc(NC(=O)C2CCCN2S(=O)(=O)c2ccc3nc(-c4ccccc4)[nH]c3c2)cc1 (stereo not given)	–	23.1 µM (active)
Cc1cccc(CSc2nnc(NC(=O)CSc3nnc(C)s3)s2)c1	-17% (inactive)	–
Cc1ccc(C(=O)OCC(=O)Nc2ccc(Cl)cn2)cc1S(=O)(=O)N1CCOCC1	-21.3% (inactive)	–
O=C(O)COCC(=O)NCc1csc2ccc(Cl)cc12	1.54% (inactive)	–
COC(=O)c1sc(NC(=O)c2ccc(OC)cc2OC)nc1C	-21.8% (inactive)	–
Cn1nnnc1SCC(=O)Nc1ccccc1C(=O)NC1CC1	9.22% (inactive)	–
CCN(C(=O)CSc1nnnn1-c1ccc(OC)cc1)C1CCS(=O)(=O)C1 (stereo not given)	7.66% (inactive)	–
Cc1ccc(C)c(NC2=NCC(=O)N2c2ccc3c(c2)OCCO3)c1	-0.0277% (inactive)	–
CCOC(=O)C1(Cc2cccc(OC)c2)CCN(C(C)COC)CC1 (stereo not given)	-60.7% (inactive)	–

Structure (SMILES)	activity change, negative = growth inhibition	Potency
CCSC1(SCC)N=C(N)C2(C#N)C(c3ccccc3)NC(C)=CC12C#N (stereo not given)	-15% (inactive)	–
C[N+](C)(C)CCNC(=O)c1c(O)c2c([nH]c1=O)CCCC2	–	inactive
Cc1ccc(C(CNC(=O)Nc2cccc(C)c2)N2CCN(C)CC2)cc1 (stereo not given)	-0.589% (inactive)	–
CN(C(=O)CN1C(=O)S/C(=C\c2ccccc2F)C1=O)C1CCS(=O)(=O)C1 (stereo not given)	-1.69% (inactive)	–
Cc1ccc2nc(Nc3ccccc3O)nc(-c3ccccc3)c2c1	-8.65% (inactive)	–
CC(C)=C1C2CCC1C1C(=O)N(NC(=O)c3ccco3)C(=O)C21 (stereo not given)	-5.27% (inactive)	–
O=S1(=O)CC(N2CCN(CCO)CC2)CN1C1CCCC1 (stereo not given)	-2.44% (inactive)	–
CCc1nn(CC(=O)Nc2cc(C)cc(C)c2)c(=O)c2cc3sccc3n12	–	5.17 µM (active)
CC(NC(=O)C1CCC(CNc2c(N3CCOCC3)c(=O)c2=O)CC1)c1ccccc1 (stereo not given)	-4.93% (inactive)	–
CCOc1cc(NC(=O)Nc2ccccc2)c(OCC)cc1NC(=O)CC	-29.2% (inactive)	–
N/C(=N\S(=O)(=O)c1ccc(Cl)cc1)N1CCOCC1	-5.51% (inactive)	–
CCn1cc(CN2CCC(C(=O)Nc3cccc(-c4cccc(Cl)c4)c3)CC2)c(C)n1	–	4.61 µM (active)
CS(=O)(=O)c1ccc2nc(NC(=O)c3ccc(Cl)nc3)sc2c1	-20% (inactive)	–
O=C(N/N=C/c1ccoc1)c1ccc(Cl)cc1Cl	13.7% (inactive)	–
Cc1cc(SCC(=O)NCCN2C(=O)CSC2=O)nc2ccccc12	-20.3% (inactive)	–
CCN(CC)C(=O)c1nc[nH]c1C(=O)N(C)Cc1ccccc1	1.62% (inactive)	–
NC(=O)c1c(NC(=O)c2ccccc2)sc2c1CCCC2	-1.15% (inactive)	–
Cc1noc(C)c1S(=O)(=O)Nc1ccc(C(=O)N2CCN(c3ccc(F)cc3)CC2)cc1	-25.6% (inactive)	–
COC(=O)[C@]12CCCCC=C1N(CCC1=CCCCC1)C(=O)[C@H](CC(=O)N1CCSCC1)C2	–	16.4 µM (active)
CCCCOCCCNC(=O)C[C@@H]1C[C@@]2(C(=O)OC)CCCCC=C2N(CCC2=CCCCC2)C1=O	–	23.1 µM (active)
CCc1ccc(NC(=O)Cn2c(=O)n(CCC(=O)NCc3ccc4c(c3)OCO4)c(=O)c3ccccc32)cc1	–	9.2 µM (active)
O=C(c1ccco1)N1CCN(CC(=O)N(C2CCCCC2)C2CCS(=O)(=O)C2)CC1 (stereo not given)	-0.389% (inactive)	–
Cn1nnc2cc(C(=O)NCCC3=CCCCC3)ccc21	-28% (inactive)	–
Cc1ccc(S(=O)(=O)NCCC(c2ccccc2)c2ccccc2)cc1C(=O)O	-15.3% (inactive)	–
Cc1cc(C)c2[nH]c(=O)c(CN(Cc3ccccc3)C(=S)NCCCN(C)C)cc2c1	–	16.4 µM (active)
CC(Nc1nc(N2CCCC2)nc2ccccc12)c1ccccc1 (stereo not given)	–	20.6 µM (active)
Cc1c(C(=O)Nc2ccccc2Cl)oc2ccc(S(=O)(=O)N3CCC4(CC3)OCCO4)cc12	-27.9% (inactive)	–

Structure (SMILES)	activity change, negative = growth inhibition	Potency
CN(CCc1ccccc1)c1ccc([N+](=O)[O-])cn1	5.85% (inactive)	–
O=C(NCCCN1CCOCC1)c1cc(-c2cccc(O)c2)on1	-18.6% (inactive)	–
CCOC(=O)[C@]12CCCC=C1N(CCC1=CCCCC1)C(=O)[C@H](CC(=O)N1CCSCC1)C2	–	16.4 µM (active)
COc1ccc(NC(=O)N2CCCC2C(=O)NCc2ccccc2Cl)cc1 (stereo not given)	-17.8% (inactive)	–
CCC(=O)/C=C1\Sc2ccccc2N1CC	-14.8% (inactive)	–
CCOC(=O)N1CCN(C(=O)C[C@@H]2C[C@@]3(C(=O)OC)CCCCC=C3N(CCC3=CCCCC3)C2=O)CC1	–	16.4 µM (active)
Cc1ccc(NS(=O)(=O)c2ccc(C)c(NC(=O)COc3ccc4ccccc4c3)c2)c(C)c1	–	16.4 µM (active)
Cc1cccc(C(=O)NNC(=O)CSc2nnc(C(C)C)n2C)c1	0.652% (inactive)	–
Cc1cc(CO)nn1-c1ccc([N+](=O)[O-])cc1	-14% (inactive)	–
Cc1ccc(S(=O)(=O)N2CCN(C(=O)c3cc(S(=O)(=O)N4CCOCC4)ccc3F)CC2)cc1	-16.8% (inactive)	–
COc1cccc(CN2CCNC(=O)C2CC(=O)N(C)CCc2ccccn2)c1 (stereo not given)	5.47% (inactive)	–
CCOC(=O)c1cc2c(=O)n3ccccc3nc2n(CC(C)C)c1=NC(=O)c1c(-c2c(F)cccc2Cl)noc1C	–	5.8 µM (active)
CC(C)Oc1ccc(CN2CCC(n3nccc3NC(=O)c3cccnc3)CC2)cc1	-0.551% (inactive)	–
Cc1ccsc1CNn1cnnc1SCc1ccccc1F	-16.7% (inactive)	–
COc1ccc(C(=O)NCc2nnc(SCCOc3ccccc3)n2C)cc1	–	29.1 µM (active)
Cc1cc(C)cc(C(=O)OCC(=O)NCCNC(=O)COC(=O)c2cc(C)cc(C)c2)c1	-4.36% (inactive)	–
O=C(NCc1cccnc1)c1nc(-c2cccs2)no1	-5.14% (inactive)	–
COc1cccc(Cn2c(=O)c(-c3ccccc3)nc3cnc(OC)nc32)c1	-1.76% (inactive)	–
Cc1cc(NC(=O)CSc2nnc(-c3ccc(Cl)s3)o2)no1	–	16.4 µM (active)
CC(NC(=O)Nc1ccccc1)C(c1cccs1)N1CCN(c2ccccc2)CC1 (stereo not given)	–	23.1 µM (active)
Cc1nnc(C)c2c(C)n(N)c(C)c12	-3.03% (inactive)	–
Cc1cccc(-n2ccnc2SCC(=O)Nc2cccc3ccccc23)c1C	–	16.4 µM (active)
O=C1c2ccccc2S(=O)(=O)N1CC(O)Cn1c2ccccc2c2ccccc21 (stereo not given)	-9.56% (inactive)	–
CCCn1c(SCC(N)=O)nnc1C(C)C	–	inactive
